# Measured values from PubChem BioAssay AID504451 (NMMLSC, 2011).
# In all, about 2,000 compounds went through this assay and about 80 (4%) were called active.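 The calls were made as follows: active = aptamer displacement above 40%, near three times the noise of non-fluorescent compounds, on plates passing quality checks; inactive = the rest.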 The list is a sample of the results.
# Biological target: Beta-adrenergic receptor kinase 1 (Homo sapiens) (UniProt P25098)
# Assay: GRK2 aptamer-displacing inhibitors, retest, confirmation, biochemical, cherry pick 1, bead flow cytometry (AID 504451);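 also: negative values mostly reflect intrinsic compound fluorescence rather than true enhancement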
# Conditions: bead-bound GRK2, FAM-aptamer displacement, at 10 µM, stronger effect = higher value
# Chain of Beta-adrenergic receptor kinase 1 (Homo sapiens) (P25098 whole entry, looked up): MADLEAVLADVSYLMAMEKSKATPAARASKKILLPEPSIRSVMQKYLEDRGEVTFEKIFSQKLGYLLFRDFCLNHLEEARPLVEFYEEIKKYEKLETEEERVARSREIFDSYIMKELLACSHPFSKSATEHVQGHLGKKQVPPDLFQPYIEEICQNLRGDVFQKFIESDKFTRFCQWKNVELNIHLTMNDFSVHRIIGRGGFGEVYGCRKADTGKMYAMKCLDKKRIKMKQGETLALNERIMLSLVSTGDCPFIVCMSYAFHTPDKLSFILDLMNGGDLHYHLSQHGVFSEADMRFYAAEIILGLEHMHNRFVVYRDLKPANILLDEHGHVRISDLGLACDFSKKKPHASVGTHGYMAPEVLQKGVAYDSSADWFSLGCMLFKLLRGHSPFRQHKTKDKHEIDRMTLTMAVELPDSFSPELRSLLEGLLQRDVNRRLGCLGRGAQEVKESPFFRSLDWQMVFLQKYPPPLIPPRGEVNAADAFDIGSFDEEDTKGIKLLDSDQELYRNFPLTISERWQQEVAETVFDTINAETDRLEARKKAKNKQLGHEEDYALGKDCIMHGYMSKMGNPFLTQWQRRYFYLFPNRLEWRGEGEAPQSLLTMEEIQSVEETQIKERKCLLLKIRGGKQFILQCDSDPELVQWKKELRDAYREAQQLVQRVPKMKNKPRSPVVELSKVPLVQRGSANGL
row,Structure (SMILES),aptamer displacement
1,Cc1nc(C(=O)NCc2ccccc2)sc1C1(C)CC(c2cccnc2)=NO1 (stereo not drawn),-1.29% (inactive)
2,O=C(NNc1ncnc2c1cnn2-c1ccccc1)c1ccco1,-5.21% (inactive)
3,O=C(NC(=O)c1cc(OCC(F)(F)F)ccc1OCC(F)(F)F)Nc1ccccc1,2.33% (inactive)
4,O=S(=O)(Nc1ccc(-c2ccc(N3CCOCC3)nn2)cc1)c1cc(Cl)ccc1Cl,1.37% (inactive)
5,O=C(c1cc2cc(F)ccc2[nH]1)N1CCN(c2ccc(F)cc2)CC1,-3.05% (inactive)
6,O=C(c1cnn(-c2ccc(Cl)cc2)c1)c1ccccc1O,0.64% (inactive)
7,NC(=O)C1CCN(C(=O)c2ccc3c(=O)n(Cc4cccc(Br)c4)c(=S)[nH]c3c2)CC1,2.04% (inactive)
8,CNS(=O)(=O)c1cccc(C(=O)NCC2CCCCC2)c1,3.13% (inactive)
9,O=C(COC(=O)c1ccc(F)cc1F)Nc1ncccn1,39.1% (inactive)
10,O=C(c1ccc(Cl)cc1)c1ccc(OCC(O)CN2CCCCC2)cc1 (stereo not drawn),-0.78% (inactive)
11,CC(=O)N1CC[n+]2c(-c3ccc([N+](=O)[O-])cc3)csc21,-2.74% (inactive)
12,COC(=O)N/N=C/c1ccc(/C=N/NC(=O)OC)cc1,-0.84% (inactive)
13,Cc1cc(/C=C2\SC(=O)N(C)C2=O)c(C)n1-c1cccc(C(=O)O)c1,10.9% (inactive)
14,COc1ccc(-n2nc(C(=O)NCC(=O)N3CCCCCC3)c3ccccc3c2=O)cc1Cl,-1.64% (inactive)
15,CN/C(=C\[N+](=O)[O-])NCCSCc1csc(CN(C)C)n1,1.33% (inactive)
16,Nc1ccc2nc3c(=O)[nH]c(=S)[nH]c3nc2c1,33% (inactive)
17,COc1ccc(NC(=O)CN(C)C(=O)c2cc(-c3ccc(C)o3)nc3ccccc23)cc1,1.02% (inactive)
18,Cc1cc(C(=O)NC2CCN(Cc3ccccc3)CC2)n[nH]1,-6.63% (inactive)
19,O=C(NCC12CC3CC(C1)CC(CNC(=O)N1CCCC1)(C3)C2)N1CCCC1,-0.31% (inactive)
20,Cc1ccc(N2C(=O)C3N=NN(CC(=O)N4N=C(c5cccc6ccccc56)CC4c4ccccc4)C3C2=O)cc1 (stereo not drawn),-6.3% (inactive)
21,COc1ccc(Nc2nc(-c3cccnc3)nc3ccccc23)cn1,4.02% (inactive)
22,O=C(CCS(=O)(=O)c1ccc(Br)cc1)NCCc1ccc(Cl)cc1,28% (inactive)
23,C=C(C)C(=O)Nc1cccc(C2=NOC3(C2)C[C@H](C(N)=O)N(C(=O)C(c2ccccc2)c2ccccc2)C3)c1 (stereo partly drawn),80.5% (active)
24,CCOc1ccccc1C(=O)NCc1ccco1,-1.88% (inactive)
25,Cc1ccccc1CN1CCN(CC(=O)NCc2ccccn2)C1=O,0.03% (inactive)
26,CSc1ccc(/C=C2\NC(=O)NC2=O)cc1,-11.5% (inactive)

row,Structure (SMILES),aptamer displacement
1,O=C(CCNC(=O)c1ccccc1)NN=Cc1ccc(Br)o1,8.12% (inactive)
2,Cc1ccc(-c2nn(-c3ccccc3)cc2/C=C2\SC(=S)N(CCCCCC(=O)O)C2=O)o1,-4.86% (inactive)
3,COc1ccc(N2CCN(C(CNS(=O)(=O)c3ccc(C)cc3)c3ccccc3)CC2)cc1 (stereo not drawn),-2.82% (inactive)
4,Cc1csc(=O)n1CC(=O)OCC(=O)N(CC(C)C)c1c(N)n(Cc2ccccc2)c(=O)[nH]c1=O,-4.19% (inactive)
5,O=C(O)c1ccc2c(c1)C(=O)N(c1ccc(/C=C/C(=O)c3ccccc3)cc1)C2=O,0.79% (inactive)
6,COc1ccc(Cl)cc1NC(=O)CCS(=O)(=O)c1cc2c(cc1C)NC(=O)CO2,1.91% (inactive)
7,O=C(COc1ccccc1)NCCc1nc2ccccc2[nH]1,22.4% (inactive)
8,COC(=O)c1ccc(C)c(NC(=O)C2CC(=O)N(C3CCCC(C)C3C)C2)c1 (stereo not drawn),-1.41% (inactive)
9,CSc1nc2ccccc2c(=O)n1Cc1ccc(F)cc1,1.65% (inactive)
10,O=C(NCc1ccccc1Cl)c1ccc2c(=O)n(CC3CCCO3)c(=S)[nH]c2c1 (stereo not drawn),-1.07% (inactive)
11,CCOCCCNC(=O)C(NC(=O)CNC(=O)c1ccccc1)c1ccc(OC)cc1 (stereo not drawn),-2.56% (inactive)
12,CCN1C(=O)[C@H]2[C@@H](c3ccc(-c4ccc(OC)cc4)cc3)N[C@@](Cc3ccccc3)(C(=O)OC)[C@H]2C1=O,-7.18% (inactive)
13,CCCc1nc2ccccc2c(=O)n1NC(=O)c1c(O)c2ccccc2[nH]c1=O,-0.69% (inactive)
14,COc1cccc(CN(C)CC(=O)Nc2sc3c(c2C#N)CCC3)c1,-0.98% (inactive)
15,COc1cc(C(=O)OCC(=O)N(CC(C)C)C2CCS(=O)(=O)C2)ccc1OCC(C)C (stereo not drawn),-1.87% (inactive)
16,Cc1cccc(NC(=O)C2CCCN(C(=O)NCc3ccccc3)C2)c1C (stereo not drawn),-2.02% (inactive)
17,COCCCNC(=O)CNC(=O)c1nn(-c2ccc(OC)cc2)c(=O)c2ccccc12,-4.54% (inactive)
18,C/C(=N\OCC(=O)O)c1ccc(Cl)cc1,-4.26% (inactive)
19,O=C(Nc1nnc(-c2ccccc2)o1)c1cccc(S(=O)(=O)N2CCOCC2)c1,-3.8% (inactive)
20,CN(Cc1ccccc1)C(=O)c1cccc(C(=O)N(C)Cc2ccccc2)c1,-0.51% (inactive)
21,COc1cc(C(=O)NCc2ccc3c(c2)cc(C)n3C)cc(OC)c1OC,0.16% (inactive)
22,CCOC(=O)C(C)n1cnc2scc(-c3ccc(C)c(C)c3)c2c1=O (stereo not drawn),0.17% (inactive)
23,CCCCn1nc(C(=O)OCC(=O)Nc2sccc2C(N)=O)c2ccccc2c1=O,-3.95% (inactive)
24,O=C(Oc1ccc(Br)cc1)c1cccnc1,-1.31% (inactive)
25,CCN1/C(=C/c2ccc3ccc(C)cc3[n+]2CC)Sc2ccccc21,65.9% (active)
26,O=C1C2N=NN(CC(=O)N3N=C(c4cccc5ccccc45)CC3c3ccccc3)C2C(=O)N1c1ccccc1 (stereo not drawn),0.13% (inactive)

row,Structure (SMILES),aptamer displacement
1,CCC(=C/c1sc2ccc3ccccc3c2[n+]1C)/C=C1\Sc2ccc3ccccc3c2N1C,101% (active)
2,Cc1nn(Cc2ccc(F)cc2)c(C)c1NC(=O)c1noc2c1CCc1ccccc1-2,12.1% (inactive)
3,C/C(=N\Nc1nc2ccccc2[nH]1)c1cccs1,-0.6% (inactive)
4,CCOC(=O)C1CCCN(Cc2nc(N)nc(Nc3ccc(C)cc3)n2)C1 (stereo not drawn),0.86% (inactive)
5,O=C(NCc1ccccc1)c1cccc(NC(=O)C2CCCCC2)c1,0.14% (inactive)
6,O=c1[nH]c(SCc2ccccc2)nnc1-c1ccccc1,-4.45% (inactive)
7,COc1ccc(Nc2cc(Sc3ccc(OC)cc3)ncn2)cc1,-1.93% (inactive)
8,OC(CN=c1sc2ccccc2n1CC(O)COc1ccccc1)COc1ccccc1 (stereo not drawn),1.11% (inactive)
9,COCCn1c(C)cc(C(=O)CN2c3cccc4cccc(c34)S2(=O)=O)c1C,5.59% (inactive)
10,Cc1ccc(S(=O)(=O)CCC(=O)Nc2nnc(CC(C)C)s2)cc1,2.47% (inactive)
11,CC(C)Cn1c(CN(Cc2ccccc2)Cc2ccccc2)nc2c1c(=O)n(C)c(=O)n2C,0.47% (inactive)
12,CCN1/C(=C\c2ccc3ccccc3[n+]2CC)Sc2cc(C)ccc21,75.6% (active)
13,Cc1cc2cc(CNC(=O)c3cccs3)ccc2[nH]1,11.7% (inactive)
14,COc1ccc(C(=O)NCCNc2ccc([N+](=O)[O-])cn2)cc1,-0.48% (inactive)
15,Cn1c(=O)c2c(nc(N3CCOCC3)n2CCNC2=NCCC2)n(C)c1=O,5.84% (inactive)
16,CN(CC(=O)Nc1ccc(N2CCOCC2)cc1)CC(=O)Nc1ccccc1[N+](=O)[O-],-1.83% (inactive)
17,Cn1c(=O)[nH]c(=O)c2c1nc(N1CCN(C(c3ccccc3)c3ccccc3)CC1)n2CCO,-8.5% (inactive)
18,CC(NC(=O)C1CCCN(S(=O)(=O)c2ccc(-n3cnnn3)cc2)C1)c1ccc(F)cc1 (stereo not drawn),1.56% (inactive)
19,CCOC(=O)c1sc2nc(CSc3ccccc3)[nH]c(=O)c2c1C,-0.46% (inactive)
20,O=C(Nc1ccc(-c2nnc(-c3ccccc3)o2)cc1)c1ccc(Br)o1,0.23% (inactive)
21,Cc1nc(Nc2ccccc2F)c2nnn(Cc3ccccc3Cl)c2n1,0.75% (inactive)
22,CC(=O)c1ccc(OCC(O)CN2CCN(S(=O)(=O)c3cccc(Br)c3)CC2)cc1 (stereo not drawn),-3.98% (inactive)
23,CC(C)CN(C(=O)c1cccc(S(=O)(=O)N2CCCCC2)c1)C1CCS(=O)(=O)C1 (stereo not drawn),0.16% (inactive)
24,COc1ccccc1NC(=O)CSc1nc2sc3c(c2c(=O)n1-c1ccccc1)CCN(C)C3,1.27% (inactive)
25,Cc1ccc(C(CNC(=O)Nc2cccc(C)c2)N2CCN(C)CC2)cc1 (stereo not drawn),-1.91% (inactive)
26,Cc1ccccc1-c1nnn(CC(=O)c2ccc(S(=O)(=O)N3CCCC3)cc2)n1,-1.24% (inactive)
